Screening data from PubChem BioAssay.
An excerpt weighted towards active compounds, which were near 19% of everything screened.
TDP1 cell noCPT = qHTS for Inhibitors of human tyrosyl-DNA phosphodiesterase 1 (TDP1): qHTS in cells in absence of CPT. DT40 Tdp1-/- hTDP1 cells, no CPT, ATP luminescence, 48 h. Potency, µM (doses to about 46.2 µM), hits mostly inhibitors. 420,000 tested, 15% active; further: nearly all actives have a fitted effect of over 55% in size
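Luminescent ATP content (CellTiter-Glo) served as the growth readout. Knockout chicken DT40 cells expressing human TDP1 were exposed to compounds without camptothecin for a minimum 48 hr at 37 °C.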
TDP1 cell CPT = qHTS for Inhibitors of human tyrosyl-DNA phosphodiesterase 1 (TDP1): qHTS in cells in presence of CPT; chicken DT40 Tdp1-/-;hTDP1 cells + 20 nM CPT, ATP luminescence, 48 h; Potency, µM (series often up to 46.2 µM), actives largely listed as inhibitors; 420,000 tested, 12% active; further: nearly all actives have a fitted effect of over 55% in size
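Chicken DT40 Tdp1-/- cells complemented with human TDP1, 400 cells/well, exposed to compounds plus 20 nM camptothecin for at least 48 h at 37 C; viability read as ATP content by CellTiter-Glo luminescence.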
IL-1B inflam inh = qHTS for Inhibitors of Inflammasome Signaling: IL-1-beta AlphaLISA Primary Screen. THP-1 LPS/ATP IL-1B secretion, AlphaLISA, 16 h; hits give low values. activity change, % at 57.5 µM. 360,000 tested, 4.7% active; in the data active means activity change below about -50%; inconclusive means mostly about -30% to -49%
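Secreted IL-1B measured by AlphaLISA bead assay after 16 h compound exposure of THP-1 cells; compounds (final up to 57.5 uM) added 1 h before LPS (250 ng/mL) and ATP (1.25 mM) stimulation; lower signal means less secretion.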
HT1080 IDH1KD tx = qHTS for induction of synthetic lethality in tumor cells producing 2HG: qHTS for the HT-1080-IDH1KD cell line | HT-1080 IDH1 knockdown viability, ATP luminescence, 48 h | Potency, µM (series often up to 46.1 µM), usual class: cytotoxic | 360,000 tested, 2% active
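Luminescent ATP read-out (CellTiter-Glo, 10 min at room temperature) after 48 h compound exposure at 37 °C gave viability of IDH1-knockdown HT-1080 cells. Activity was normalised to DMSO and cell-free wells, then fitted as concentration-response curves.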
HT1080NT lethal = qHTS for induction of synthetic lethality in tumor cells producing 2HG: qHTS for the HT-1080-NT fibrosarcoma cell line. HT-1080-NT fibrosarcoma viability, CellTiter-Glo ATP luminescence, 48 h. Potency, µM (doses to about 46.1 µM), usual class: cytotoxic. 360,000 tested, 1.6% active;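 further: NT is the 2HG producing partner of a matched IDH1 knockdown line; nearly all actives have a fitted effect of over 55% in size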
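Read-out is CellTiter-Glo luminescence after 10 minutes at room temperature, following 48 hours' compound treatment of HT-1080-NT cells (750 cells/well, RPMI, 5% FBS, 37 degrees C).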
Each line names hits and unclear results; the compound was inactive in the other large screens. Unless noted, the call rests on the fitted dose curve; in most records, active means well fitted curve in the direction sought with a large enough effect; inconclusive means small, poorly fitted or top-dose-only effect, or another doubt; inactive means no such curve, though single readings can be large; an effect the other way counts as inactive or inconclusive.

CC1(C)Oc2nc3ccccc3n2/C1=C\C#N	none
Cc1cc(C)c(C)c(S(=O)(=O)ON2C(=O)c3ccccc3C2=O)c1C	TDP1 cell noCPT 2.31µM, TDP1 cell CPT 2.59µM, IL-1B inflam inh -119.4, HT1080 IDH1KD tx 7.31µM, HT1080NT lethal inconclusive
Cc1cc(C)c(C#N)c(SCc2ccccc2[N+](=O)[O-])n1	TDP1 cell noCPT inconclusive
CCCC1=C(C(=O)OCC)C(c2ccc(OC)c(C)c2OC)C(C#N)=C(N)O1 (stereo not given)	TDP1 cell noCPT inconclusive, TDP1 cell CPT inconclusive
CCOC(=O)c1[nH]c2ccc(Br)cc2c1NC(=O)CCN1CCC(C)CC1	TDP1 cell noCPT 18µM, TDP1 cell CPT inconclusive, HT1080 IDH1KD tx inconclusive, HT1080NT lethal inconclusive
CC(=O)N1CCN(C(=O)c2cc(S(=O)(=O)NCc3ccccc3)ccc2C)CC1	none
Nc1cc(OCC(F)(F)F)cc(OCC(F)(F)F)c1	none
Cc1nc(C)c(CCNC(=O)c2ccccc2)s1	none
Nc1cc(Cl)cc2c1-c1ccc(Cl)cc1C2	TDP1 cell noCPT inconclusive, TDP1 cell CPT inconclusive
COc1cc(C(=O)OCC(=O)N2CC(C)OC(C)C2)cc(OC)c1OC (stereo not given)	none
COc1ccc(NC(=O)CC(=O)Nc2ccc(OC)cc2)cc1	HT1080NT lethal inconclusive
COc1ccc(C(C(=O)NC2CCCC2)N(C(=O)c2snc(-c3ccc(F)cc3)c2N)c2cccc(F)c2)cc1 (stereo not given)	TDP1 cell noCPT 7.31µM, TDP1 cell CPT 6.51µM
Cc1noc(C)c1-c1nccc(N2CCN(C)CC2)n1	none (no result: IL-1B inflam inh, HT1080 IDH1KD tx, HT1080NT lethal)
O=C(/C=C/c1cn(-c2ccccc2)nc1-c1cccnc1)N1CCCC1	TDP1 cell noCPT 7.3µM, TDP1 cell CPT 8.2µM
CCCCC[C@H](C)N1C[C@@H](COCc2ccccc2)Oc2cc(N3CCC[C@H]3COC)ccc2S1(=O)=O	TDP1 cell noCPT 18µM, TDP1 cell CPT inconclusive
O=C(CC[C@H]1O[C@@H](n2cnc3c(NC(=O)c4ccccc4)ncnc32)[C@H](O)[C@@H]1O)NCc1ccc(OC(F)(F)F)cc1	none
COc1ccc(CNC(=O)C2CCCN(S(=O)(=O)c3cccc4nsnc34)C2)cc1 (stereo not given)	TDP1 cell noCPT 23µM
CCOC(=O)c1sc2nc(CSc3ccccc3)nc(NCCN(C)C)c2c1C	TDP1 cell noCPT inconclusive, TDP1 cell CPT 16.4µM, IL-1B inflam inh inconclusive, HT1080 IDH1KD tx inconclusive, HT1080NT lethal 18.4µM
COc1ccc(/C=N/NC(=O)c2ccccc2OC)cc1COc1ccccc1[N+](=O)[O-]	TDP1 cell noCPT 29.1µM, TDP1 cell CPT 18.4µM, HT1080 IDH1KD tx inconclusive, HT1080NT lethal inconclusive
O=S(=O)(Nc1cccc(S(=O)(=O)N2CCCC2)c1)c1cccs1	none
COC(=O)[C@H](Cc1ccccc1)NC(=O)NCCc1ccccc1F	none
C=C(CC)C(=O)c1ccc(OCC(=O)O)c(Cl)c1Cl	TDP1 cell noCPT 18.4µM, TDP1 cell CPT 16.8µM, IL-1B inflam inh -94.3, HT1080 IDH1KD tx 23.1µM, HT1080NT lethal 18.4µM
CC(=O)Nc1cc(-c2cccc(C(=O)NCCN(C)C)c2)cn2c(-c3ccc(F)c(Cl)c3)cnc12	TDP1 cell noCPT 1.46µM, TDP1 cell CPT 2.06µM, HT1080 IDH1KD tx 20.6µM, HT1080NT lethal 16.4µM
Clc1cc(Cl)c(OCCCCn2cncn2)c(Cl)c1	TDP1 cell CPT inconclusive
COC(=O)[C@@]1(Cc2ccc(F)cc2)[C@H]2c3cc(C(=O)N4CCCC4)n(Cc4ccc(C)o4)c3C[C@H]2CN1C(=O)c1ccccc1	TDP1 cell noCPT inconclusive, TDP1 cell CPT inconclusive, IL-1B inflam inh -87, HT1080 IDH1KD tx 21µM, HT1080NT lethal inconclusive
CCOCCCNC(=S)Nc1ccc2nc3n(c(=O)c2c1)CCCCC3	IL-1B inflam inh -63.8
CCc1ccc(-c2nc(CN3CCC(C(=O)N4CCN(c5ccccn5)CC4)CC3)c(C)o2)cc1	TDP1 cell noCPT 18.4µM, TDP1 cell CPT 23.1µM, IL-1B inflam inh -52.7, HT1080 IDH1KD tx inconclusive
Cc1ccc(S(=O)(=O)N(C)c2ccc(OCC(=O)Nc3ccc(S(C)(=O)=O)cc3)cc2)cc1	TDP1 cell noCPT 16.4µM, TDP1 cell CPT 18.4µM
CCCCN(CCCNC(=O)c1cc(Nc2ccc(OC)c(OC)c2)nc2ccccc12)Cc1ccccc1	TDP1 cell noCPT 21µM, TDP1 cell CPT 16µM (no result: IL-1B inflam inh, HT1080 IDH1KD tx, HT1080NT lethal)
CSC[C@H]1CN(Cc2ccccc2)C(=O)[C@@H]1CC(=O)Nc1ccc(Br)cc1	none
CCOc1ccc(-c2nc(C#N)c(NCc3ccc4c(c3)OCO4)o2)cc1	TDP1 cell noCPT 15µM, TDP1 cell CPT inconclusive
CCCCN(C)CCCNC(=O)c1ccc2c(c1)NC(=O)C(N1CCOCC1)S2 (stereo not given)	none
CC1CN(C(=O)c2cccc(COc3ccc(Br)cc3)c2)CC(C)O1 (stereo not given)	TDP1 cell noCPT 13µM, TDP1 cell CPT 21µM
CSCCC(NC(=O)c1ccco1)C(=O)NCC1CCCCC1 (stereo not given)	none
C#CCn1c(=O)cc(C)c2ccccc21	none
COc1ccc(-n2c(SCC(=O)Nc3ccc(C(N)=O)cc3)nc3ccccc3c2=O)cc1OC	IL-1B inflam inh inconclusive, HT1080NT lethal inconclusive
Cc1ccc(S(=O)(=O)N2CCN(c3ncnc4sccc34)CC2)cc1C	TDP1 cell noCPT 5.8µM, TDP1 cell CPT 5.8µM, HT1080 IDH1KD tx inconclusive, HT1080NT lethal inconclusive
CCc1ccc(CN(C)Cc2nc(Cc3cccc(C(F)(F)F)c3)no2)nc1	TDP1 cell noCPT inconclusive
Cc1ccc(NC(=O)C2CCCN(c3nnc(-n4c(C)ccc4C)s3)C2)cc1Cl (stereo not given)	TDP1 cell noCPT 21µM, TDP1 cell CPT inconclusive (no result: IL-1B inflam inh, HT1080 IDH1KD tx, HT1080NT lethal)
O=S(=O)(CCC1CCCCN1)c1ccccc1 (stereo not given)	none
COCCCn1c(SCC(=O)NC2CCS(=O)(=O)C2)nnc1-c1ccc(Cl)cc1 (stereo not given)	none
CCOc1ccc(C2c3[nH]c4ccccc4c3CCN2C(=O)CCC2CCCC2)cc1 (stereo not given)	TDP1 cell noCPT 18µM, TDP1 cell CPT 21µM (no result: IL-1B inflam inh, HT1080 IDH1KD tx, HT1080NT lethal)
O=C(NCc1ccccc1)C(c1ccc(C(F)(F)F)cc1)n1c(=O)c(-c2cc3ccccc3[nH]2)nc2ccccc21 (stereo not given)	TDP1 cell noCPT 15µM, TDP1 cell CPT inconclusive, HT1080 IDH1KD tx inconclusive, HT1080NT lethal inconclusive
CCCCCc1nc2c(c(=O)c3ccccc3n2C)c(=O)n1Cc1ccc(OC)cc1	none
COc1ccccc1OCCNC(=O)CN1C(=O)NC2(CCCC2)C1=O	none
Cc1cccc(OCc2nnc(SCC(=O)Nc3cc(C)on3)n2C)c1	none
COc1ccc2c(C)c(CC(=O)NCc3ccc(C)cc3)c(=O)oc2c1OC	none (no result: IL-1B inflam inh, HT1080 IDH1KD tx, HT1080NT lethal)
COCC(=O)Nc1cc(C(=O)N2CCCC(C(N)=O)C2)cc2nc(-c3ccccc3)n(C)c12 (stereo not given)	none (no result: IL-1B inflam inh, HT1080 IDH1KD tx, HT1080NT lethal)
CN(C)c1ccc(/C=C2\SC(=S)N(Nc3ncc(C(F)(F)F)cc3Cl)C2=O)cc1	TDP1 cell noCPT 8.2µM, TDP1 cell CPT 8.2µM, HT1080 IDH1KD tx inconclusive, HT1080NT lethal inconclusive
Cc1c(NC(=O)c2ccc(S(=O)(=O)N3CCOCC3)cc2)c(=O)n(-c2ccccc2)n1C	none
